The text below walks through data of PubChem BioAssay (EPA / NIEHS).

In test [1] the target is human Caspase 2 (CASP2), CASP2 (gene 835) (UniProt P42575). The test can be described thus: NVS_ENZ_hCASP2: NovaScreen (NVS) Enzymatic Assay for human Caspase 2 (CASP2) (AID 2283135). The method in brief:
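E. coli-expressed enzyme in a cell-free protease assay, fluorescence read 1 h after dosing. Compounds at 25 uM in duplicate, with concentration-response up to 50 uM for hits; loss of signal against DMSO baseline.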

For test [2], the target named is human Fibroblast Growth Factor Receptor 1 (FGFR1), FGFR1 (gene 2260) (UniProt P11362). Kind of test: NVS_ENZ_hFGFR1: NovaScreen (NVS) Enzymatic Assay for human Fibroblast Growth Factor Receptor 1 (FGFR1) (AID 2283159).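 For AC50: hits lower the signal so potencies describe inhibitors of the kinase.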 Put shortly: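 Cell-free recombinant kinase with fluorescent substrate, product separated by electrophoretic mobility shift; read 1 hour after dosing, loss of signal relative to DMSO. Initial screen in duplicate at 25 uM, actives followed in concentration series.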

Test [3] has as its target human Aurora Kinase A - serine/threonine-protein Kinase 6 (AurA), AURKA (gene 6790) (UniProt O14965). Kind of test: NVS_ENZ_hAurA: NovaScreen (NVS) Enzymatic Assay for human Aurora Kinase A - serine/threonine-protein Kinase 6 (AurA) (AID 2283142). The method in brief:
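Cell-free enzymatic assay with human Aurora A, 1 hour after dosing. Fluorescent substrate turnover detected after electrophoretic mobility shift separation of substrate and product. Screened at 25 uM, actives retested in concentration-response up to 50 uM.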

Test [4] deals with human Epidermal Growth Factor Receptor (EGFR), EGFR (gene 1956) (UniProt P00533). Kind of test: NVS_ENZ_hEGFR: NovaScreen (NVS) Enzymatic Assay for human Epidermal Growth Factor Receptor (EGFR) (AID 2283151). Put shortly: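 Cell-free kinase assay, fluorescence plus electrophoretic mobility shift separating substrate and product, read 1 hour after dosing; loss of signal vs DMSO. Duplicate screen at 25 uM, then concentration-response to 50 uM.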
human Epidermal Growth Factor Receptor (EGFR), EGFR (gene 1956), sequence (P00533 whole entry, looked up): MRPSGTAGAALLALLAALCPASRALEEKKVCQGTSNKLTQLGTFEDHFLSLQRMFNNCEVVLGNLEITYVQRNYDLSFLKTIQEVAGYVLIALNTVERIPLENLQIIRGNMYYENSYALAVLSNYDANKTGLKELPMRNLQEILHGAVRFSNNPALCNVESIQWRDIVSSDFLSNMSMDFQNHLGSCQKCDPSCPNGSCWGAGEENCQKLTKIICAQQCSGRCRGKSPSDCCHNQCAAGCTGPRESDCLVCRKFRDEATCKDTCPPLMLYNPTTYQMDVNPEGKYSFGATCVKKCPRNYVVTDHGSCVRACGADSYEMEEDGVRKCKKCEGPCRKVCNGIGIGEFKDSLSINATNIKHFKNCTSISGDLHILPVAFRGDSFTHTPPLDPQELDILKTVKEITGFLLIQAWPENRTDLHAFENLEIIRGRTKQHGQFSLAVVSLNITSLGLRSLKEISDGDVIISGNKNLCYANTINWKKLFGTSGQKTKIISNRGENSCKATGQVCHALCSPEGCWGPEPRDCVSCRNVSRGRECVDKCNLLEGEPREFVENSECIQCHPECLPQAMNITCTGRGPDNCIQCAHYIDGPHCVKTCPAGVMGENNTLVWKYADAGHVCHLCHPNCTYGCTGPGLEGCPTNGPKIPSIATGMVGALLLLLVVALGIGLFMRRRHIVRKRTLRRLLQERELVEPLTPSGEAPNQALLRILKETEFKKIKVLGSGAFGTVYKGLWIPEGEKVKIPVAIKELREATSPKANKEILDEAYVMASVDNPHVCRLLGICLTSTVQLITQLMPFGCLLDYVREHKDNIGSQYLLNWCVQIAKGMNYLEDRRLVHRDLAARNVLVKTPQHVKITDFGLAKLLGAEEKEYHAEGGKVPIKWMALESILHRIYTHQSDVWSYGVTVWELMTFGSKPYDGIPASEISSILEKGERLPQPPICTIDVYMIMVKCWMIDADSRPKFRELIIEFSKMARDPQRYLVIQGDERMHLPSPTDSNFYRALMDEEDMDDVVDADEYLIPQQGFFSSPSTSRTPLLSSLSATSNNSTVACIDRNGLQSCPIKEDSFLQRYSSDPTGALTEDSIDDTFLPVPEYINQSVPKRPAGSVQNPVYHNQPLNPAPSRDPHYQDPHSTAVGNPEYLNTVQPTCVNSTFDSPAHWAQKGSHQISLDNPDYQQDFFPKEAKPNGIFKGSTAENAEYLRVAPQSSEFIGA

Another test addresses PPP2CA (gene 5515) (UniProt P67775). The test can be described thus: NVS_ENZ_hPPP2CA: NovaScreen (NVS) Enzymatic Assay for human Protein Phosphatase 2 Aatalytic subunit Alpha (PPP2CA) (AID 2283199). Put shortly:
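Recombinant human PPP2CA with fluorescent substrate; product separated from substrate by electrophoretic mobility shift, read 1.33 h after dosing. Duplicate single-point at 25 uM, then singleton concentration-response up to 50 uM; loss of signal versus DMSO.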

For test [5], the target named is human Raf-1 Proto-Oncogene, serine/threonine Kinase (RAF1), RAF1 (gene 5894) (UniProt P04049). The test can be described thus: NVS_ENZ_hRAF1: NovaScreen (NVS) Enzymatic Assay for human Raf-1 Proto-Oncogene, serine/threonine Kinase (RAF1) (AID 2283216). Put shortly:
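Cell-free recombinant kinase with specific fluorescent substrate, product separated by electrophoretic mobility shift; read 1 h after dosing. Primary screen at 25 uM in duplicate; hits then run in concentration-response up to 50 uM, fitted as loss of signal versus DMSO.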

Test [6] has as its target human Tyrosine Protein Kinase Receptor Tie-2 (Tie2), TEK (gene 7010) (UniProt Q02763). Kind of test: NVS_ENZ_hTie2: NovaScreen (NVS) Enzymatic Assay for human Tyrosine Protein Kinase Receptor Tie-2 (Tie2) (AID 2283225). Put shortly:
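Recombinant human Tie2 kinase activity was read cell-free by fluorescence with electrophoretic mobility shift, 1 hour after dosing. The screen used 25 uM in duplicate, then concentration-response up to 50 uM. Signal loss was scored against DMSO.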

Test [7] deals with human Matrix Metalloproteinase-1 (MMP1), MMP1 (gene 4312) (UniProt P03956). The test can be described thus: NVS_ENZ_hMMP1: NovaScreen (NVS) Enzymatic Assay for human Matrix Metalloproteinase-1 (MMP1) (AID 2283181). The method in brief: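 Human MMP1 enzyme activity measured by fluorescence 1 h after dosing, cell-free, with a specific substrate. Screened in duplicate at 25 uM; hits (e.g. 30% inhibition) run in concentration-response up to 50 uM; loss of signal versus DMSO.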

Test [8] has as its target human Phosphatase and Tensin Homolog (PTEN), PTEN (gene 5728) (UniProt P60484). Kind of test: NVS_ENZ_hPTEN: NovaScreen (NVS) Enzymatic Assay for human Phosphatase and Tensin Homolog (PTEN) (AID 2283203). The method in brief:
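Cell-free recombinant human PTEN with fluorescent substrate; product separated by electrophoretic mobility shift and read by fluorescence 1 h after dosing. Primary screen in duplicate at 25 uM, actives followed in concentration series versus DMSO.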

In test [9] the target is human Protein Tyrosine Phosphatase Non-receptor Type 2 (PTPN2), PTPN2 (gene 5771) (UniProt P17706). The test can be described thus: NVS_ENZ_hPTPN2: NovaScreen (NVS) Enzymatic Assay for human Protein Tyrosine Phosphatase Non-receptor Type 2 (PTPN2) (AID 2283207). Put shortly:
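Cell-free recombinant enzyme with fluorescent substrate, product separated by electrophoretic mobility shift; read 1 h after dosing. Primary screen single concentration (25 uM) in duplicate; actives followed in concentration series; loss of signal versus DMSO.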

Test [10] addresses Voltage-dependent N-type calcium channel subunit alpha-1B (Rattus norvegicus) (UniProt Q02294). Kind of test: NVS_IC_rCaChN: NovaScreen (NVS) Ion Channel Assay for rat Calcium Channel, Type N (CaChN) (AID 2283317).
In test [11] the target is human NIMA (Never In Mitosis Gene A)-Related Kinase 2 (NEK2), NEK2 (gene 4751) (UniProt P51955). Kind of test: NVS_ENZ_hNEK2: NovaScreen (NVS) Enzymatic Assay for human NIMA (Never In Mitosis Gene A)-Related Kinase 2 (NEK2) (AID 2283188). Put shortly: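 Cell-free NEK2 enzyme activity after 1 h exposure, read by fluorescence with electrophoretic mobility shift separating substrate and product. Primary screen in duplicate at 25 uM; actives then run as concentration series. Loss of signal versus DMSO scored.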

The target of test [12] is Norway rat Vesicular Monoamine Transporter (VMAT2), neurotransmitter transporter, Slc18a2 (gene 25549) (UniProt Q01827). The test can be described thus: NVS_TR_rVMAT2: NovaScreen (NVS) Transporter Assay for Norway rat Vesicular Monoamine Transporter (VMAT2), neurotransmitter transporter (AID 2283376).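 Note: actives lower the bound radioligand signal below the DMSO level.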 Put shortly: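 Tissue: rat forebrain extract. Format: competitive radioligand binding, cell-free. Timepoint: 1 h. Readout: filter radiodetection/scintillation. Screen: 25 uM in duplicate, then concentration series for actives. Baseline: DMSO.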
Norway rat Vesicular Monoamine Transporter (VMAT2), neurotransmitter transporter, Slc18a2 (gene 25549), sequence (Q01827 whole entry, looked up): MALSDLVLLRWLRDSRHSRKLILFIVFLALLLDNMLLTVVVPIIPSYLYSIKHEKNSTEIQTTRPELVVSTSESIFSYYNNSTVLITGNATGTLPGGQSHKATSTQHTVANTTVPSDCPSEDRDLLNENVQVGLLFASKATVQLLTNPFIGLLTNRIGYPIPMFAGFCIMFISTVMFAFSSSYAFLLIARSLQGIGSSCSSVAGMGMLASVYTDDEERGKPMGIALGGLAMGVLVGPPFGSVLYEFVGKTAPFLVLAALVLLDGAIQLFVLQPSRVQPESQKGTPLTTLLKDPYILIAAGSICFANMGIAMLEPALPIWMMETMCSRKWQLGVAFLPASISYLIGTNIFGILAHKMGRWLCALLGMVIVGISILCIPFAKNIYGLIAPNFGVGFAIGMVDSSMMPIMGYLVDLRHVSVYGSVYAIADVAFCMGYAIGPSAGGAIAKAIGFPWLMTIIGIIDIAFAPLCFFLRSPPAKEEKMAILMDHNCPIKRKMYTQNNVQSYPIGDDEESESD

Test [13] concerns the target rat Oxytocin Receptor (OXT), Oxtr (gene 25342) (UniProt P70536). The test can be described thus: NVS_GPCR_rOXT: NovaScreen (NVS) G Protein-Coupled Receptor Assay for rat Oxytocin Receptor (OXT) (AID 2283330). The method in brief: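 Radioligand displacement on rat uterine membranes, 1 h incubation, filter-based scintillation counting. Chemicals were screened in duplicate at 25 uM, and those passing threshold were retested in concentration-response up to 50 uM. Loss of binding was fitted versus DMSO.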

Test [14] addresses rat Gamma-Aminobutyric Acid Type A Receptor BDZ, alpha 6 site (GABARa6), Gabra6 (gene 29708) (UniProt P30191). The test can be described thus: NVS_LGIC_rGABARa6: NovaScreen (NVS) Ligand-Gated Ion Channel Assay for rat Gamma-Aminobutyric Acid Type A Receptor BDZ, alpha 6 site (GABARa6) (AID 2283339). The method in brief:
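Rat cerebellar membranes; radioligand binding, filtration and scintillation counting, read 1 h after dosing. Single-concentration duplicate screen at 25 uM, then concentration-response up to 50 uM for actives; loss of signal fitted versus DMSO baseline.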

Where “and” joins values, the source holds several entries; their conditions need not be identical. Equal values may be shown once. Records with an inconclusive call do not appear. Calls of active or inactive are those of the source. Rule for the calls: active = hit-call score of the fitted dose curve at least 0.9, where 1 is the maximum; inconclusive = response in the unintended direction; inactive = score below 0.9.

human Tyrosine Protein Kinase Receptor Tie-2 (Tie2), TEK (gene 7010), sequence (Q02763 whole entry, looked up): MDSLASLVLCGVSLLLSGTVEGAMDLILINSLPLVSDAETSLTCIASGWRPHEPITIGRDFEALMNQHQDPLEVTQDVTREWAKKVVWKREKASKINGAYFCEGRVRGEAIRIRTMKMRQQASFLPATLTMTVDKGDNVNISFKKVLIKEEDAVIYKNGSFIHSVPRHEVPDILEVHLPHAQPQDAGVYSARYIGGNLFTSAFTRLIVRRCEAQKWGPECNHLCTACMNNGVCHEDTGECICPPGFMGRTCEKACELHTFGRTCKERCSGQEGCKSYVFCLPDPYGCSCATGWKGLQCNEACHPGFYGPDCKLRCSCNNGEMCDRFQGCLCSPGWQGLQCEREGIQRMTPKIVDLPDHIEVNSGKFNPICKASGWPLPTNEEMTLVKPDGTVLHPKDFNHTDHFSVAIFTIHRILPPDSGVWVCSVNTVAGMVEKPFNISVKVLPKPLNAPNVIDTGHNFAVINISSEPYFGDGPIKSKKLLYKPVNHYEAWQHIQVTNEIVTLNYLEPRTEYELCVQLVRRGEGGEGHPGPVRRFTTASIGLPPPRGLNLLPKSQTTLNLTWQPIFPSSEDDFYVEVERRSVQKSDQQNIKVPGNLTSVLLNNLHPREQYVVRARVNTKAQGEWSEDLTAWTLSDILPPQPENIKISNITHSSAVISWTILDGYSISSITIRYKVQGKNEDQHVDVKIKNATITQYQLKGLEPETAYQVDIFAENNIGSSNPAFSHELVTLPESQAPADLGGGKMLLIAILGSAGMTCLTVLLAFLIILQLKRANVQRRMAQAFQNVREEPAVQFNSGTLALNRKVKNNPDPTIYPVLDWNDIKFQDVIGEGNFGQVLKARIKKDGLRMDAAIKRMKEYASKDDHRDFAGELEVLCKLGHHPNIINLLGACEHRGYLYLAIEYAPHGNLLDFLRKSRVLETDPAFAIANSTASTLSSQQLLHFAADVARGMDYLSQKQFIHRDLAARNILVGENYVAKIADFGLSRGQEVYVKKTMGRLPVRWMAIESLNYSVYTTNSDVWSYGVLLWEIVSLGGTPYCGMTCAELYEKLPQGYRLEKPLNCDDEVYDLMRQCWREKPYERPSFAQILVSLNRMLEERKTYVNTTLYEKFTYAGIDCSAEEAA
human Aurora Kinase A - serine/threonine-protein Kinase 6 (AurA), AURKA (gene 6790), sequence (O14965 whole entry, looked up): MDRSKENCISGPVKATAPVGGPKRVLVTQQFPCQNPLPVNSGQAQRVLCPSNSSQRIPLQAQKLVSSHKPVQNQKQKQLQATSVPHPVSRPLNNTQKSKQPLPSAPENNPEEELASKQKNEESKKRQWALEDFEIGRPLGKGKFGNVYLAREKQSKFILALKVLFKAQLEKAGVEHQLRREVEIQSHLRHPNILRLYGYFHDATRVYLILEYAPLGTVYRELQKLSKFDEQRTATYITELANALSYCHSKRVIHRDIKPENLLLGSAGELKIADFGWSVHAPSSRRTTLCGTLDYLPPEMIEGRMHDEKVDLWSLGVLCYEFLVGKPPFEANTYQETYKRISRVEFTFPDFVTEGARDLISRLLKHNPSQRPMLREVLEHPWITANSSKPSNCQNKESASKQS
human Caspase 2 (CASP2), CASP2 (gene 835), sequence (P42575 whole entry, looked up): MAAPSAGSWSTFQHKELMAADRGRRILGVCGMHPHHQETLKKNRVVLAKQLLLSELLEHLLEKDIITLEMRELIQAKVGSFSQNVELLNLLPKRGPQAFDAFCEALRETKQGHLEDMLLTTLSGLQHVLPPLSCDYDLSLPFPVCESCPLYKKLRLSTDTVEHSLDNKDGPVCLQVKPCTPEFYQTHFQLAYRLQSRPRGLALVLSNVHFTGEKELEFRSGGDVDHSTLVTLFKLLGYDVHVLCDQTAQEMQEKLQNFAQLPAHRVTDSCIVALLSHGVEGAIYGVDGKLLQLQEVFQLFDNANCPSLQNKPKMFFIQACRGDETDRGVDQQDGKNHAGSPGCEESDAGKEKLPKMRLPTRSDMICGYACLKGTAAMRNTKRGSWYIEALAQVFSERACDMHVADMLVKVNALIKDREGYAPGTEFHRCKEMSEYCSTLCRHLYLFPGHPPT
human Raf-1 Proto-Oncogene, serine/threonine Kinase (RAF1), RAF1 (gene 5894), sequence (P04049 whole entry, looked up): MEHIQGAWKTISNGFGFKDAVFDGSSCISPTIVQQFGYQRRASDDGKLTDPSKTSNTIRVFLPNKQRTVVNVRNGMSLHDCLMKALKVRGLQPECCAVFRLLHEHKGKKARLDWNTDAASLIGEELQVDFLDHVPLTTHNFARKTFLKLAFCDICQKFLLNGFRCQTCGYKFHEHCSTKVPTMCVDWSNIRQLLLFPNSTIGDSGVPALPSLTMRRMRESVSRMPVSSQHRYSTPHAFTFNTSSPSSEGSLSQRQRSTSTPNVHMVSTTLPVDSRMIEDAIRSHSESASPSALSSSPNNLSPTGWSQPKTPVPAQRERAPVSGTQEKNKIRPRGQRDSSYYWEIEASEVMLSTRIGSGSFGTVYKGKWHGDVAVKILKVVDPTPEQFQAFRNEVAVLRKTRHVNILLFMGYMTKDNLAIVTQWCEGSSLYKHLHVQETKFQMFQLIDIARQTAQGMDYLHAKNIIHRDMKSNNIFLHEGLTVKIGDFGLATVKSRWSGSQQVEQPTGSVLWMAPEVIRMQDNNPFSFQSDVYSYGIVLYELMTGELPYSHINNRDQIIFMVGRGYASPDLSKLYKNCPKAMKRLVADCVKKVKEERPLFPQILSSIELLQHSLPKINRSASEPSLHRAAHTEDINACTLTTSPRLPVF
human Protein Tyrosine Phosphatase Non-receptor Type 2 (PTPN2), PTPN2 (gene 5771), sequence (P17706 whole entry, looked up): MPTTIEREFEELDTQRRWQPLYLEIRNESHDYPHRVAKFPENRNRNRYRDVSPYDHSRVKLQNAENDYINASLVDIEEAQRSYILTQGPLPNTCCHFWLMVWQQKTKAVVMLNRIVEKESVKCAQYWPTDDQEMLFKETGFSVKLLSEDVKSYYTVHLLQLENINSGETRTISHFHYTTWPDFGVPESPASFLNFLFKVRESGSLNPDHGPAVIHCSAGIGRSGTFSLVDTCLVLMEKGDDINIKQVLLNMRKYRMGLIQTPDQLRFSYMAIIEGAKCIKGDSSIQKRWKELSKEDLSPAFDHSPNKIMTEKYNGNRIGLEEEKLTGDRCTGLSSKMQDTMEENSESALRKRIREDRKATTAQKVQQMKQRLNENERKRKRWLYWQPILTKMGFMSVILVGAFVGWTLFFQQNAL

Consider `Cc1ccc(C(C)(C)C)c(O)c1`, for which the call in test [1] and in [2] was inactive.

Consider `CCCCCCCC/C=C\CCCCCCCC(=O)OC[C@@H](O)[C@H]1OC[C@H](O)[C@H]1O`, for which the compound was called inactive in test [3], in test [4] and in test [2].

Take `Cc1ccc(N)cc1O`: the result (in test [3]; in test [4]; in [2]; in the test with PPP2CA (gene 5515); in test [5]; in [6]) was inactive.

Take `FC(F)(F)C(F)(F)C(F)(F)C(F)(F)C(F)(F)C(F)(F)CCI`: the result in [3], in [4], in [2], in [7], in test [8] and in [9] was inactive. The compound was called inactive in test [5] and in [6].

Consider `CC(C)COC(=O)CCCCC(=O)OCC(C)C`, for which the compound was classed as inactive in test [1] and in [10].

For the compound `CN(C)CCCN(C)CCCN(C)C`, the compound was called inactive in test [1] and in [10].

Turning to `CCOC(=O)c1ccc(O)cc1`, the outcome in [1] and in [2] was inactive.

With `c1ccc(Nc2ccccc2)cc1`, the call in test [1] and in test [9] was inactive.

With `CC=Cc1ccc(O)c(OC)c1`, in test [3], the compound was classed as inactive.

`CN(C)c1ccc(Cc2ccc(N(C)C)cc2)cc1`: the compound was classed as inactive in test [3].

Take `CC/C(=C(/CC)c1ccc(O)cc1)c1ccc(O)cc1`: the compound was classed as inactive (in test [3]; in test [4]; in [11]; in the test with PPP2CA (gene 5515); in test [8]; in [9]). The outcome in test [5] and in test [6] was inactive. In addition, the AC50 (in general, the concentration at which the activity in the assay is half-maximal) is 37 µM (active) in [2]; 12 µM (active) and 14.7 µM (active) and 20.5 µM (active) in [12].

`CNCc1cc(F)ccc1Oc1ccc(Cl)c(Cl)c1`: the call in [1] was inactive.

Regarding `NCC1(Cc2noc(=O)[nH]2)CCCCC1`, the result in test [1], in test [10] and in [13] was inactive.

Turning to `Cc1c(-c2cccnc2)c2ccccc2n1CCCCC(=O)O`, the compound was classed as inactive in [1], in test [2] and in test [14].

Turning to `CCc1cccc(CC)c1N`, the compound was classed as inactive in test [1] and in test [2].
